# Experimental data taken from PubChem BioAssay (NCATS).
# “And” between values parts separate entries of the source, which are not always exact repeats. Equal values may be shown once. Inconclusive results are not listed. Where a call stands in place of a potency, no number is given. Values without a mark were called inactive. The source made the active and inactive calls. Calls follow the shape of the dose curve; as a rule, active = well fitted curve in the direction sought with a large enough effect; inconclusive = small, poorly fitted or top-dose-only effect, or another doubt; inactive = no such curve, though single readings can be large; an effect the other way counts as inactive or inconclusive. Square brackets hold non-standard residues; d marks the D form. Peptide text beside a SMILES is read from it. dPhe(4-Cl) = N[C@H](Cc1ccc(Cl)cc1)C(=O)O; d2Nal = N[C@H](Cc1ccc2ccccc2c1)C(=O)O; dCit = NC(=O)NCCC[C@@H](N)C(=O)O; d3Pal = N[C@H](Cc1cccnc1)C(=O)O; Hyp = O=C(O)[CH]1C[CH](O)CN1; Phe(ol) = N[CH](CO)Cc1ccccc1; Iva = CC[C](C)(N)C(=O)O; Aib = CC(C)(N)C(=O)O
# What was measured:
# [1] = target: Cellular tumor antigen p53 (Homo sapiens) (UniProt P04637); assay: Primary qHTS for small molecule compounds that upregulate eGFP-tagged delta133p53alpha (in N-terminal) cells. (AID 2060322); conditions: NCI-H358 eGFP-delta133p53alpha fluorescence, 24 h; activation: stronger effect = higher value; also: nearly all actives have a fitted effect of over 75% in size; also: potency is read from the fitted curve at half-maximal effect;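 as to activation: cells pre-induced with doxycycline then dosed without doxycycline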
# Method in brief: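 NCI-H358 cells pre-induced 24 h with 10 ng/ml doxycycline for eGFP-delta133p53alpha, plated dox-free and exposed 24 h at 37C to titrated compounds. Fixed, Hoechst-stained; gated GFP peak intensity by laser scanning cytometry, normalized to DMSO (0%) and 57.5 uM 5-azacytidine (100%).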
# [2] = target: Aldehyde dehydrogenase, mitochondrial (Homo sapiens) (UniProt P05091); assay: qHTS for Inhibitors of the Aldehyde Dehydrogenase Family (ALDH2) Primary screen (AID 2061308); conditions: ALDH2 enzyme inhibition qHTS, 1536-well; series mostly up to 56 µM; also: nearly all actives have a fitted effect of over 55% in size
# [3] = target: Retinaldehyde dehydrogenase 3 (Homo sapiens) (UniProt P47895); assay: qHTS for Inhibitors of the Aldehyde Dehydrogenase Family (ALDH1A3) Primary screen (AID 2061315); conditions: ALDH inhibition qHTS; series mostly up to 56 µM
# Chain of Cellular tumor antigen p53 (Homo sapiens) (P04637 whole entry, looked up): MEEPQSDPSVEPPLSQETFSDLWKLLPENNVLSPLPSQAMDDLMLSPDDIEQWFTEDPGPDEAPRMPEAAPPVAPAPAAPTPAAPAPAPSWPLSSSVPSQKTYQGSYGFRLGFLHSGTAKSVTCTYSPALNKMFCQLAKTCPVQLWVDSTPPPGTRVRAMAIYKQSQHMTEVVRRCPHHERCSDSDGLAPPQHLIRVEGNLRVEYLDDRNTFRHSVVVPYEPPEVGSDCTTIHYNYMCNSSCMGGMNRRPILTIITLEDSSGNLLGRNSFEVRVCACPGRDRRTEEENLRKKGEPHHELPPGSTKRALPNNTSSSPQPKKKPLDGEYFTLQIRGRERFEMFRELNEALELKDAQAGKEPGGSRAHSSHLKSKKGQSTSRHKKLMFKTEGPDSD
Compound,activation [1],Potency [2],Potency [3],Potency [1],"activity change, negative = inhibition [2]","activity change, negative = inhibition [3]"
CC(=O)N[C@H](Cc1ccc2ccccc2c1)C(=O)N[C@H](Cc1ccc(Cl)cc1)C(=O)N[C@H](Cc1cccnc1)C(=O)N[C@@H](CO)C(=O)N[C@@H](Cc1ccc(O)cc1)C(=O)N[C@H](CCCNC(N)=O)C(=O)N[C@@H](CC(C)C)C(=O)N[C@@H](CCCN=C(N)N)C(=O)N1CCC[C@H]1C(=O)N[C@H](C)C(N)=O (Ac-[d2Nal][dPhe(4-Cl)][d3Pal]SY[dCit]LRP[dA]-NH2),13%,inactive,inactive,,,
CC(C)(C)c1cc(CN2CCN(CC(O)c3ccc(Cl)cc3)CC2)cc(C(C)(C)C)c1O (stereo not drawn),-0.477%,inactive,inactive,,,
CC/C=C(\C(=O)N[C@@H]1C(=O)N2C(C(=O)OCOC(=O)C(C)(C)C)=C(COC(N)=O)CS[C@H]12)c1csc(N)n1,2.82% and -18.4%,inactive,inactive,,,
CC1=CC(=O)CC(C)(C)C1CCC(C)O[C@@H]1O[C@H](CO)[C@@H](O)[C@H](O)[C@H]1O (stereo partly drawn),-3.57%,inactive,inactive,,,
COc1ccc(/C=C/C(=O)O[C@H]2[C@@H]3C=CO[C@@H](O[C@@H]4O[C@H](CO)[C@@H](O)[C@H](O)[C@H]4O)[C@@H]3[C@@]3(CO)O[C@@H]23)cc1O,-2.29%,inactive,inactive,,,
CC1(C)CCC[C@@]2(C)C1[C@H](OC(=O)/C=C/C=C/C(=O)O)C=C1COC(=O)[C@@]12O (stereo partly drawn),-13%,inactive,inactive,,,
CC1(C)OC(=O)C(OCC2CC2)=C1c1ccc(S(C)(=O)=O)cc1,-2.33%,inactive,inactive,,,
C=CC(C)(C)c1[nH]c2cc3c(cc2c1CC1NC(=O)C2CCCN2C1=O)C=CC(C)(C)O3 (stereo not drawn),-13%,inactive,inactive,,,
c1ccc(-c2cnn3cc(-c4ccc(OCCN5CCOCC5)cc4)cnc23)cc1,-17%,inactive,inactive,,,
O=C1OC(c2ccc(O)cc2)C(O)=C1Cc1ccccc1 (stereo not drawn),-3.82%,inactive,inactive,,,
CCN1CCN(Cc2ccc(-c3cc4c(NC(C)c5ccccc5)ncnc4[nH]3)cc2)CC1 (stereo not drawn),,inactive,inactive,26.9 µM (active),,
CC1C(=O)OCC2=CC[N+]3([O-])CCC(OC(=O)C(C)(O)C1(C)O)C23 (stereo not drawn),24.1%,inactive,inactive,,,
N#Cc1ccc(Nc2nc(-c3ccc(O)cc3O)cs2)cc1C(F)(F)F,,inactive,inactive,26.9 µM (active),,
C=CC[N+]1([C@H]2C[C@H]3[C@@H]4CC[C@H]5C[C@H](OC(C)=O)[C@@H](N6CCCCC6)C[C@]5(C)[C@H]4CC[C@]3(C)[C@H]2OC(=O)CC)CCCCC1,-3.67%,inactive,inactive,,,
Cc1cccc(-c2[nH]ncc2-c2ccnc3ccccc23)n1,8.93%,inactive,inactive,,,
CCC(C)(NC(=O)C(CCC(N)=O)NC(=O)C1CC(O)CN1C(=O)C(C)(C)NC(=O)C(C)(C)NC(=O)C(CC(C)C)NC(=O)CNC(=O)C(NC(=O)C(C)(C)NC(=O)C(C)(C)NC(=O)C(C)(C)NC(=O)C(Cc1ccccc1)NC(C)=O)C(C)C)C(=O)N1CC(O)CC1C(=O)NC(C)(C)C(=O)NC(CO)Cc1ccccc1 (stereo not drawn) (Ac-F[Aib][Aib][Aib]VGL[Aib][Aib][Hyp]Q[Iva][Hyp][Aib][Phe(ol)]; configuration not given here),23.7%,,,,-9.83% [at 11.2 µM],11.2% [at 11.2 µM]
CC1(C)C[C@H](O)C[C@@]2(C)[C@H]1[C@H](O)C=C1COC(=O)[C@@]12O,6.11%,inactive,inactive,,,
COc1cc(C)c(C(=O)NC2C(C)OC(OC3CCC(C)C4C3C=C(C)C3/C(C)=C\CC/C(C)=C/C5(C)C=C(C(=O)O)C(C)CC56OC(=O)/C(=C(\O)C34C)C6=O)C(O)C2(C)O)c(O)c1 (stereo not drawn),3.82%,inactive,inactive,,,
CC(=O)OC12CC(C)C(OC(=O)c3ccccc3)C1/C=C(/C)C(OC(=O)c1ccccc1)CC(=O)C(C)(C)/C=C/C(C)C2=O (stereo not drawn),-7.14%,inactive,inactive,,,
CC1(C)CC[C@]2(C(=O)O[C@@H]3O[C@H](CO)[C@@H](O)[C@H](O)[C@H]3O)CC[C@]3(C)C(=CCC4[C@@]5(C)CC[C@H](O[C@@H]6O[C@H](C(=O)O)[C@@H](O)[C@H](O)[C@H]6O)C(C)(C)C5CC[C@]43C)C2C1 (stereo partly drawn),-0.893%,inactive,inactive,,,
CC1C/C=C/C=C\CCCCC(O)C/C=C/C(=O)O1 (stereo not drawn),-17.9%,inactive,inactive,,,
OC[C@@]1(O)CO[C@H](OC[C@H]2O[C@@H](OC(CCCCc3ccc(O)cc3)CCc3ccc(O)cc3)[C@H](O[C@H]3OC[C@](O)(CO)[C@H]3O)[C@@H](O)[C@@H]2O)[C@@H]1O (stereo partly drawn),-2.29%,inactive,inactive,,,
C=C(C(=O)O)C1CC(OC(=O)CC(C)CC)C2(C)CCCC(=C)C2C1 (stereo not drawn),-13%,inactive,inactive,,,

Compound,activation [1],Potency [2],Potency [3],Potency [1],"activity change, negative = inhibition [2]","activity change, negative = inhibition [3]"
C=C1C(=O)OC2C=C(C)CC/C=C(\CO)CC(O)C12 (stereo not drawn),9.92%,inactive,inactive,,,
COC(=O)[C@]12C(=O)C(C)=C(O)[C@@]1(C)C(C)=CC1[C@@]34CC[C@@H](OC(C)=O)C(C)(C)C3[C@H](C[C@]12C)OC4=O (stereo partly drawn),2.29%,inactive,inactive,,,
COc1cn(-c2ccc(-n3cccn3)cc2F)nc(-c2ccnn2-c2ccccc2)c1=O,0%,inactive,inactive,,,
CC[C@H](C)/C=C(C)/C=C/C1=CC2=CC(=O)[C@]3(C)OC(=O)[C@@H](C(C)=O)[C@@H]3C2=CO1,,inactive,inactive,18.6 µM (active),,
C=C1CC[C@@H]2[C@@](C)(CO[C@@H]3O[C@H](CO)C(O)[C@H](O)C3O)[C@H](O)CC[C@@]2(C)[C@@H]1CC/C(C)=C/CO (stereo partly drawn),-5.36%,inactive,inactive,,,
CC(C)CCC(=O)CC1c2ccccc2C(=O)N1c1ccc2ccc(Cl)nc2n1 (stereo not drawn),0.477%,inactive,inactive,,,
O=C1NC(Cc2ccc(O)cc2)C(=O)N2CCCC12 (stereo not drawn),-19.8%,inactive,inactive,,,
CC(C)=CCC/C(C)=C/COCC1OC(n2ccc(=O)[nH]c2=O)C(O)C1O (stereo not drawn),17%,inactive,inactive,,,
C/C=C\NC(=O)C1NC(=O)C(CC(N)=O)NC(=O)C(NC(=O)C(=O)C(C)CC)Cc2ccc(O)c(c2)-c2cccc3c2NC(=O)C3(O)C1O (stereo not drawn),3.82%,inactive,inactive,,,
COc1ccc(/C=C/C(=O)O[C@@H]2[C@@H](OC(C)=O)[C@@H](OC(C)=O)[C@H](O[C@H]3[C@@H]4C=CO[C@@H](O[C@@H]5O[C@H](CO)[C@@H](O)[C@H](O)[C@H]5O)[C@@H]4[C@@]4(CO)O[C@@H]34)O[C@H]2C)cc1O,-16%,inactive,inactive,,,
C=C1/C(=C/C=C2\CCC[C@]3(C)[C@@H]([C@@H](C)OCCC(O)(CC)CC)CC[C@@H]23)C[C@@H](O)C[C@@H]1O,-5%,inactive,inactive,,,
C=CC(C)(C)c1[nH]c2ccccc2c1C[C@@H]1NC(=O)[C@H](Cc2c[nH]c3ccccc23)NC1=O,6.25%,inactive,inactive,,,
C=CC/C=C\C/C=C\CCCCCCCc1cccc(O)c1C(=O)O,8.04%,inactive,inactive,,,
CC1OC(OC2C(C)OC(OC3C(OC(=O)/C=C/c4ccc(O)cc4)C(CO)OC(OC4(COC(=O)/C=C/c5ccc(O)cc5)OC(CO)C(O)C4O)C3OC3OCC(O)(CO)C3O)C(O)C2O)C(O)C(O)C1O (stereo not drawn),14.5%,inactive,inactive,,,
C[C@]12CC/C(=N\OCC(=O)O)C=C1CC[C@@H]1[C@@H]2[C@@H](O)C[C@@]2(C)[C@H]1CC[C@]2(O)C(=O)CO,5.67%,inactive,inactive,,,
C=C[C@H]1[C@H](O[C@@H]2O[C@H](CO)[C@@H](O)[C@H](O)[C@H]2O)OC=C(C(=O)OC)[C@H]1C[C@@H]1N[C@H](C(=O)O)Cc2c1[nH]c1ccccc21,-4.58%,inactive,inactive,,,
CC1(CO)CC2C(O)C(=O)C3(CO)CC3(C)C2C1 (stereo not drawn),-2.29%,inactive,inactive,,,
CC(=O)O[C@H]1[C@@H](O)[C@H](O[C@H]2[C@@H]3C=CO[C@@H](O[C@H]4O[C@@H](CO)[C@H](O)[C@@H](O)[C@@H]4O)[C@@H]3[C@@]3(CO)O[C@@H]23)O[C@@H](C)[C@@H]1OC(=O)/C=C/c1ccccc1,-17.9%,inactive,inactive,,,
CC1(C)O[C@]23C[C@H]1C[C@H](OC(=O)c1ccoc1)[C@]2(C)[C@@H](OC(=O)c1ccoc1)CCC3(C)O (stereo partly drawn),-5.34%,inactive,inactive,,,
CC(NC(=O)CC(=O)O)C(=O)Nc1ccccc1C(N)=O (stereo not drawn),-3.05%,inactive,inactive,,,
C/C=C(\C)C(=O)OC1C=C(C)CC(OC(=O)c2ccc(O)cc2)C2C1(C)CCC2(O)C(C)C (stereo not drawn),-7.63%,inactive,inactive,,,
COc1ccnc2[nH]cc(C(=O)C(=O)N3CCN(C(=O)c4ccccc4)CC3C)c12 (stereo not drawn),-3%,inactive,inactive,,,
C=C1CC[C@@]2(OC1)O[C@H]1CC3C4CC=C5C[C@@H](O[C@@H]6O[C@@H](C)[C@H](O)[C@@H](O)[C@H]6O)C[C@@H](O[C@@H]6O[C@H](C)[C@H](O)[C@H](O)[C@H]6O[C@@H]6O[C@@H](C)[C@H](O)[C@@H](O)[C@H]6O)[C@]5(C)C4CC[C@]3(C)[C@H]1[C@@H]2C (stereo partly drawn),-4.58%,inactive,inactive,,,
